Results as given in PubChem BioAssay (NCATS).
Inconclusive results are not listed. The source made the active and inactive calls. Calls follow the shape of the dose curve; as a rule, active = well fitted inhibition curve with a large enough effect; inconclusive = small, poorly fitted or top-dose-only effect; inactive = flat fitted curve, though single readings scatter.

Key:
Assay in all cases: qHTS profiling for inhibitors of Plasmodium falciparum proliferation (AID 504749); also: nearly all actives have a fitted effect of over 60% in size
Details in all cases: P. falciparum in erythrocytes, SYBR Green DNA, 72 h; series mostly up to 28.7 µM
CP262 = tested on: CP262
Method in brief: (§1)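 SYBR Green fluorescence of parasite DNA, read after lysis and overnight dark incubation, measured growth over 72 h in erythrocyte culture at 0.3% parasitemia and 2.5% hematocrit. Data normalised to DMSO and 0.29 uM artemisinin, with plate-drift correction.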

CP265 = tested on: CP265
Method in brief: as §1

CP266 = tested on: CP266
Method in brief: as §1

CP268 = tested on: CP268
Method in brief: as §1

CP269 = tested on: CP269
Method in brief: as §1

CP286 = tested on: CP286
Method in brief: as §1

CP291 = tested on: CP291
Method in brief: as §1

CP297 = tested on: CP297
Method in brief: as §1

CP305 = tested on: CP305
Method in brief: as §1

CP315 = tested on: CP315
Method in brief: as §1
Potency is read from the fitted curve at half-maximal effect.

| Compound | Potency (CP262) | Potency (CP265) | Potency (CP266) | Potency (CP268) | Potency (CP269) | Potency (CP286) | Potency (CP291) | Potency (CP297) | Potency (CP305) | Potency (CP315) |
| --- | --- | --- | --- | --- | --- | --- | --- | --- | --- | --- |
| CCCCCCCCCCCCCCCC[n+]1ccccc1 | 3.38 µM (active) | 8.91 µM (active) | 13.5 µM (active) | 9.53 µM (active) | 5.36 µM (active) | 2.51 µM (active) | 6.01 µM (active) | 5.36 µM (active) | 6.75 µM (active) |  |
| Nc1c2ccccc2nc2ccccc12 | inactive |  | 13.5 µM (active) | 13.5 µM (active) | 13.5 µM (active) | 5.01 µM (active) |  |  |  |  |
| O=[N+]([O-])c1ccc(O)c2ncccc12 | 12 µM (active) |  |  |  |  |  |  |  |  |  |
| CC(NCCC(c1ccccc1)c1ccccc1)c1ccccc1 (centres undefined) | inactive |  |  | 13.5 µM (active) | 16.9 µM (active) | 3.98 µM (active) | 13.5 µM (active) |  | 13.5 µM (active) |  |
| CN1CCCN(C(c2ccccc2)c2ccc(Cl)cc2)CC1 (centres undefined) | inactive | 5.01 µM (active) |  |  |  | 11.2 µM (active) |  |  |  | inactive |
| O=C(Nc1ccc(Cl)cc1)Nc1ccc(Cl)c(Cl)c1 | 5.36 µM (active) | 3.55 µM (active) | 8.49 µM (active) | 4.26 µM (active) | 6.01 µM (active) | 2.24 µM (active) | 4.78 µM (active) | 7.57 µM (active) | 4.78 µM (active) | inactive |
| CCCCCCCCCCCCCC[N+](C)(C)C | 4.78 µM (active) | 8.91 µM (active) | 10.7 µM (active) | 8.49 µM (active) | 5.36 µM (active) | 2.51 µM (active) | 4.78 µM (active) | 10.7 µM (active) | 5.36 µM (active) | 5.36 µM (active) |
| Nc1ccc2cc3ccc(N)cc3nc2c1 | inactive |  |  |  |  | 3.55 µM (active) |  |  |  |  |
| O=S(=O)(O)c1ccc2nc(-c3ccccc3)[nH]c2c1 | inactive | inactive | inactive | inactive | inactive | inactive | inactive | inactive | inactive | inactive |
| CN1CCC(Nc2ncc3ncnc(Nc4ccc(F)c(Cl)c4)c3n2)CC1 | inactive |  |  |  |  | 11.2 µM (active) | 15.1 µM (active) |  |  | inactive |
| CCCCCCCCCCCCCCCC[N+](C)(C)Cc1ccccc1 | 4.78 µM (active) | 3.98 µM (active) | 9.53 µM (active) | 12 µM (active) | 7.57 µM (active) | 2.82 µM (active) | 15.1 µM (active) | 13.5 µM (active) |  |  |
| Nc1ncnc2nc[nH]c12 | inactive | inactive | inactive | inactive | inactive | inactive | inactive | inactive | inactive | inactive |
